From PubChem BioAssay AID1159580 (chemical genetic matrix, 2015)
In all, about 5,500 compounds went through this assay and about 2,000 (36%) were called active. Another 18% or so got no clear call; they are omitted. Rule as the data show it: active = normalized growth mostly below about 0.91 (no sharp cut-off); inconclusive = no clear call, values can overlap the other calls; inactive = mostly above about 0.92. This is one part of the list.

Assay: chemical genetic growth profiling, strain panel (AID 1159580);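 also: tested at 20 µM; growth read once vehicle control cultures reached saturation at 30 °C; 1 = growth at the plate median or of vehicle wells; lower values mean less growth of the strain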
Settings: S. cerevisiae deletion strains, growth OD

Measured: normalized growth

CC(C)=CCC/C(C)=C/COc1ccc2ccc(=O)oc2c1
inactive: locus YAL021C, strain ccr4, active compounds read low 0.994 | locus YAL026C, strain drs2, active compounds read low 0.999 | locus YAL030W, strain snc1, active compounds read low 0.986 | locus YBL061C, strain skt5, active compounds read low 0.985 | locus YBR009C, strain hhf1, active compounds read low 0.976 | locus YBR023C, strain chs3, active compounds read low 0.982 | locus YBR171W, strain sec66, active compounds read low 0.981 | locus YBR231C, strain swc5, active compounds read low 0.996 | locus YBR279W, strain paf1, active compounds read low 0.99 | locus YCL011C, strain gbp2, active compounds read low 0.978 | locus YCL016C, strain dcc1, active compounds read low 0.988 | locus YCL061C, strain MRC1, active compounds read low 1 | locus YCL069W, strain vba3, active compounds read low 0.985 | locus YCR088W, strain abp1, active compounds read low 0.99 | locus YDL005C, strain med2, active compounds read low 1 | locus YDL040C, strain nat1, active compounds read low 0.986 | locus YDR001C, strain nth1, active compounds read low 0.993 | locus YDR069C, strain doa4, active compounds read low 0.998 | locus YDR137W, strain rgp1, active compounds read low 0.893 | locus YDR159W, strain sac3, active compounds read low 1.01 | locus YDR195W, strain ref2 1.04 | locus YDR297W, strain sur2, active compounds read low 0.984 | locus YDR334W, strain swr1, active compounds read low 0.992 | locus YDR335W, strain msn5, active compounds read low 1 | locus YDR392W, strain spt3, active compounds read low 0.952 | locus YEL003W, strain gim4, active compounds read low 0.997 | locus YEL037C, strain rad23, active compounds read low 0.991 | locus YEL061C, strain CIN8 (second series), active compounds read low 0.993 | locus YER015W, strain faa2, active compounds read low 1 | locus YER016W, strain bim1, active compounds read low 0.986 | locus YER111C, strain swi4, active compounds read low 1 | locus YER155C, strain BEM2 (second series), active compounds read low 0.999 | locus YFR010W, strain ubp6, active compounds read low 1 | locus YGL167C, strain pmr1, active compounds read low 0.985 | locus YGL173C, strain kem1, active compounds read low 0.99 | locus YGL227W, strain vid30, active compounds read low 0.992 | locus YGL240W, strain doc1, active compounds read low 0.999 | locus YGL253W, strain hxk2, active compounds read low 0.994 | locus YHR013C, strain ard1, active compounds read low 0.971 | locus YHR027C, strain rpn1, active compounds read low 0.998 | locus YHR030C, strain SLT2, active compounds read low 0.948 | locus YHR079C, strain IRE1, active compounds read low 0.969 | locus YHR142W, strain chs7, active compounds read low 0.962 | locus YJL092W, strain hpr5, active compounds read low 1 | locus YJL095W, strain BCK1 (second series), active compounds read low 0.987 | locus YJL095W, strain BCK1, active compounds read low 0.937 | locus YJL115W, strain asf1, active compounds read low 1 | locus YJL129C, strain trk1, active compounds read low 0.911 | locus YJL154C, strain vps35, active compounds read low 0.99 | locus YJL164C, strain tpk1, active compounds read low 0.966 | locus YJL166W, strain qcr8, active compounds read low 0.99 | locus YJL187C, strain SWE1, active compounds read low 0.99 | locus YJR066W, strain TOR1, active compounds read low 0.932 | locus YKL160W, strain elf1, active compounds read low 0.976 | locus YKR026C, strain gcn3, active compounds read low 0.99 | locus YKR091W, strain srl3, active compounds read low 0.985 | locus YLL001W, strain dnm1, active compounds read low 1 | locus YLL026W, active compounds read low 0.984 | locus YLL041C, strain sdh2, active compounds read low 0.983 | locus YLR027C, strain aat2, active compounds read low 0.974 | locus YLR113W, strain HOG1, active compounds read low 0.944 | locus YLR221C, strain rsa3, active compounds read low 0.976 | locus YLR258W, strain gsy2, active compounds read low 0.981 | locus YLR262C, strain YPT6 (second series), active compounds read low 0.932 | locus YLR320W, strain mms22, active compounds read low 0.974 | locus YLR342W, strain FKS1, active compounds read low 0.97 | locus YLR357W, strain rsc2, active compounds read low 1.01 | locus YLR370C, strain arc18, active compounds read low 0.999 | locus YLR384C, strain iki3, active compounds read low 0.992 | locus YML120C, strain ndi1, active compounds read low 0.973 | locus YMR058W, strain fet3, active compounds read low 1 | locus YMR125W, strain sto1, active compounds read low 0.996 | locus YMR129W, active compounds read low 0.993 | locus YMR205C, strain PFK2, active compounds read low 0.96 | locus YMR231W, strain pep5, active compounds read low 0.965 | locus YNL071W, strain lat1, active compounds read low 0.965 | locus YNL183C, strain NPR1, active compounds read low 0.912 | locus YNL209W, strain ssb2, active compounds read low 0.983 | locus YNL248C, strain rpa49, active compounds read low 0.981 | locus YNL322C, strain KRE1 (second series), active compounds read low 0.994 | locus YNR049C, strain mso1, active compounds read low 0.996 | locus YOR001W, strain rrp6, active compounds read low 0.989 | locus YOR070C, strain gyp1, active compounds read low 0.983 | locus YOR080W, strain dia2, active compounds read low 0.997 | locus YOR083W, strain WHI5, active compounds read low 0.978 | locus YOR106W, strain vam3, active compounds read low 0.933 | locus YOR231W, strain MKK1, active compounds read low 0.968 | locus YOR265W, strain rbl2, active compounds read low 0.973 | locus YOR270C, strain vph1, active compounds read low 0.896 | locus YOR290C, strain snf2, active compounds read low 0.968 | locus YPL051W, strain arl3, active compounds read low 0.987 | locus YPL078C, strain atp4, active compounds read low 0.983 | locus YPL106C, strain sse1, active compounds read low 1.01 | locus YPL240C, strain hsp82, active compounds read low 0.992 | locus YPL256C, strain CLN2, active compounds read low 0.917
